Values joined by “and” are separate entries in the source; they are usually repeats but may differ in a detail not shown here. Equal values may be shown once. Records with an inconclusive call do not appear. Some structures have more than one record in an assay (separate samples or runs), and their calls can disagree. Active and inactive are the calls of the source. Unless noted, calls come from the whole dose curve; as a rule, active = well fitted curve in the direction sought with a large enough effect in the repeat runs; inconclusive = weak or mixed curves; inactive = no such curve, though single readings can be large; an effect the other way counts as inactive or inconclusive.
Legend:
[1] = A CellTox Green Cytotoxicity Assay to monitor cytotoxicity in HepG2 cells - 8 hour (AID 1224890); note: nearly all actives have a fitted effect of over 45% in size; note: potency is the fitted concentration of half-maximal effect
In short: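 Cells and non-lytic dye reagent are dispensed together (600 HepG2 cells/well) and incubated 5 h before DMSO compound transfer. Kinetic fluorescence is then recorded in the same wells during 40 h at 37 C.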

[2] = qHTS assay to identify small molecule antagonists of the estrogen receptor alpha (ER-alpha) signaling pathway using the BG1 cell line in the presence of 0.1 nM 17-beta-estradiol - cell viability counter screen (AID 1259241); note: nearly all actives have a fitted effect of over 40% in size
In short: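 CellTiter-Fluor read (30 min, 37C) on ER-alpha/ERE-luc VM7Luc4E2 cells; 22 hr compound treatment; agonist 0.1 nM E2 final; same-well multiplex.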

[3] = qHTS assay to identify small molecule antagonists of the androgen receptor (AR) signaling pathway using the MDA cell line in the presence of 0.5 nM R1881 - cell viability counter screen (AID 1259242); note: nearly all actives have a fitted effect of over 45% in size
In short: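 Steps: plate MDA-kb2 cells, rest 5 hr at 37C without CO2; pin in compounds in DMSO; add R1881 to 0.5 nM final; incubate 16 hr; add CellTiter-Fluor, 30 min; read fluorescence.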

[4] = qHTS assay to identify small molecule HDAC inhibitors (AID 1259364); note: potency is the fitted concentration of half-maximal effect;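 note: wild-type HCT-116 cells with endogenous class I/II HDAC activity; nearly all actives have a fitted effect of over 45% in size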
In short: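 Cells (HCT-116, wild type) are seeded at 1,500 per well, incubated overnight, treated with compound in DMSO for 2 hr, then developed with HDAC-Glo I/II reagent for 30 min at room temperature.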

[5] = qHTS assay to identify small molecule HDAC inhibitors - cell viability counter screen (AID 1259365); note: series mostly up to about 92 µM; nearly all actives have a fitted effect of over 50% in size
In short: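 To flag cytotoxic hits, 1,500 wild-type HCT-116 cells per well, plated the day before, receive test compounds for 2hr at 37 C before CellTiter-Glo reagent and a luminescence read.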

[6] = qHTS assay to identify small molecule antagonists of the sonic hedgehog signaling (Shh) pathway - cell viability counter screen (AID 1259367); note: nearly all actives have a fitted effect of over 55% in size; note: potency is the fitted concentration of half-maximal effect
In short: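 Conditioned medium drove Shh signaling in 3T3 Gli1-Luc cells exposed to compounds at 37C and 5% CO2. Viability was determined from CellTiter-Fluor fluorescence, with reagent incubated 1 hr after 23 hr of treatment.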

[7] = qHTS assay to identify small molecule agonists of the sonic hedgehog signaling (Shh) pathway (AID 1259368; calls by dose curve;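 note: NIH/3T3-derived 3T3Gli1-Luc cells carrying a stable Gli1-driven firefly luciferase reporter; series mostly up to about 92 µM; nearly all actives have a fitted effect of over 15% in size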)
In short: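 Cells of a mouse NIH/3T3 clone stably expressing luciferase under the Gli1 transcriptional response element are exposed to test chemicals for 24 hr at 37 C. Pathway activation is detected as a rise in luminescence.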

[8] = qHTS assay to identify small molecule antagonists of the sonic hedgehog signaling (Shh) pathway (AID 1259369; calls by dose curve; note: nearly all actives have a fitted effect of over 45% in size; note: potency is the fitted concentration of half-maximal effect)
In short: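 Cells are plated and held 4hr at 37 C, compounds (DMSO) are pinned in, conditioned medium is added to stimulate the pathway, and after 24hr luciferase reagent is added for 30min before luminescence is read.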

[9] = target: Estrogen receptor beta (Homo sapiens) (UniProt Q92731); test: qHTS assay to identify small molecule agonists of the estrogen receptor beta (ER-beta) signaling pathway (AID 1259377; active = well fitted activation curve with a large enough effect in the signal ratio in the repeat runs, not every such curve was filed as active; the % refers to the signal ratio)
In short: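 Screening used GripTite ER-beta-UAS-bla cells held in 2% charcoal-stripped FBS medium. After overnight (16 hr) compound incubation at 37C, beta-lactamase activity was detected with a FRET substrate by fluorescence.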

[10] = qHTS assay to identify small molecule agonists of the estrogen receptor beta (ER-beta) signaling pathway - cell viability counter screen (AID 1259380); note: nearly all actives have a fitted effect of over 30% in size; note: potency is the fitted concentration of half-maximal effect
In short: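 Cytotoxicity is measured in parallel with the reporter screen: after 16 hr compound exposure at 37C and a 2 hr LiveBLAzer step, CellTiter-Glo is added to the same ER-beta-UAS-bla HEK293T wells and luminescence read after 30 min.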

[11] = qHTS assay to identify small molecule antagonists of the estrogen receptor beta (ER-beta) signaling pathway - cell viability counter screen (AID 1259382); note: nearly all actives have a fitted effect of over 55% in size; note: potency is the fitted concentration of half-maximal effect
In short: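 Cytotoxicity counter screen multiplexed with the beta-lactamase antagonist assay: GripTite HEK293T ER-beta-bla cells were treated 16 hr with test chemicals in the presence of 1nM 17-beta-estradiol, and viability was measured by CellTiter-Glo.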

[12] = qHTS assay to identify small molecule agonists or antagonists of the thyroid stimulating hormone receptor (TSHR) signaling pathway - wild type cell line counter screen (AID 1259384; calls by dose curve)
In short: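 Wild-type HEK293 cells were plated 18 h at 37 C/5% CO2, pin-dosed with compound plus Ro20-1724 medium, held 30 min at room temperature, then given cAMP-d2 and anti-cAMP-cryptate; fluorescence was read after 1 h. Fifteen concentrations, triplicate.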

[13] = target: Estrogen receptor (Homo sapiens) (UniProt P03372); test: qHTS assay to identify small molecule antagonists of the estrogen receptor alpha (ER-alpha) signaling pathway using the BG1 cell line in the presence of 0.1 nM 17-beta-estradiol (AID 1259244); note: nearly all actives have a fitted effect of over 50% in size; note: potency is the fitted concentration of half-maximal effect
In short: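 Antagonist mode: compounds in DMSO are pinned onto VM7Luc4E2 reporter cells, 0.1 nM final 17beta-estradiol is added, and after 22 h at 37C luciferase luminescence is measured with ONE-Glo.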

[14] = qHTS assay to identify small molecule agonists of the sonic hedgehog signaling (Shh) pathway - cell viability counter screen (AID 1259366); note: nearly all actives have a fitted effect of over 50% in size; note: potency is the fitted concentration of half-maximal effect
In short: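 Fluorescence from CellTiter-Fluor reports live cells in this counter screen. NIH/3T3-derived Gli1-Luc reporter cells receive test compounds for 24hr at 37C; reagent goes in at 23hr.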

[15] = qHTS assay to identify small molecule agonists of the androgen receptor (AR) signaling pathway in the presence of an antagonist - cell viability counter screen (AID 1259379); note: nearly all actives have a fitted effect of over 25% in size; note: potency is the fitted concentration of half-maximal effect
In short: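 Cytotoxicity is assessed by CellTiter-Fluor in MDA-kb2 cells carrying an MMTV-driven luciferase reporter. Cells receive 3.0uM nilutamide plus compounds at 15 concentrations and incubate 16 hr at 37C without CO2 before fluorescence reading.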

[16] = target: Estrogen receptor (Homo sapiens) (UniProt P03372); test: qHTS assay to identify small molecule agonists of the estrogen receptor alpha (ER-alpha) signaling pathway in the presence of an antagonist (AID 1259383; calls by dose curve; note: nearly all actives have a fitted effect of over 15% in size; note: potency is the fitted concentration of half-maximal effect; for activation: top concentration of the series differs between compounds)
In short: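 Agonist-mode confirmation in the presence of the ER antagonist ICI-182,780 at 10.0nM final. Breast-derived VM7Luc4E2 reporter cells were exposed to compounds for 22hr, and ERE-driven luciferase was quantified by luminescence.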

[17] = target: Estrogen receptor beta (Homo sapiens) (UniProt Q92731); test: qHTS assay to identify small molecule antagonists of the estrogen receptor beta (ER-beta) signaling pathway (AID 1259378; active = well fitted inhibition curve with a large enough effect in the signal ratio in the repeat runs, not every such curve was filed as active; the % refers to the signal ratio)
In short: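 ER-beta-UAS-bla HEK293T (GripTite) cells in 2% charcoal-stripped FBS medium were preincubated 6 hr at 37C, dosed with compound, then stimulated with 1 nM E2 (final) for 16 hr; beta-lactamase reporter read by B/G FRET fluorescence after 2 hr substrate loading.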

[18] = qHTS assay to identify small molecule phospholipidosis (PLD) inducers (AID 1259344; active = well fitted curve in the direction sought with a large enough effect; an effect the other way counts as inactive or inconclusive)
In short: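 After 4 h attachment on collagen I, HepG2 cells were dosed with compound alongside LipidTOX Red, kept 24 h at 37 C, fixed, and imaged for lamellar phospholipid pits.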

[19] = target: Androgen receptor (Homo sapiens) (UniProt P10275); test: qHTS assay to identify small molecule antagonists of the androgen receptor (AR) signaling pathway using the MDA cell line in the presence of 0.5 nM R1881 (AID 1259243); note: potency is the fitted concentration of half-maximal effect; nearly all actives have a fitted effect of over 50% in size
In short: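 Stably transfected MDA-kb2 cells express luciferase from an MMTV promoter bearing both AR and GR response elements. Compounds plus 0.5 nM R1881 (final) were incubated 16 hr at 37C without CO2, then luminescence measured.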

[20] = target: Androgen receptor (Homo sapiens) (UniProt P10275); test: qHTS assay to identify small molecule agonists of the androgen receptor (AR) signaling pathway in the presence of an antagonist (AID 1259381; calls by dose curve; note: nearly all actives have a fitted effect of over 15% in size)
In short: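 Agonist-mode confirmation screen: human MDA-kb2 cells stably expressing luciferase under an MMTV promoter bearing AR and GR response elements, co-treated with 3.0uM nilutamide (final). Luminescence measured after 16hr compound incubation.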

Measured: Potency

Sequence of Androgen receptor (Homo sapiens) (P10275 whole entry, looked up): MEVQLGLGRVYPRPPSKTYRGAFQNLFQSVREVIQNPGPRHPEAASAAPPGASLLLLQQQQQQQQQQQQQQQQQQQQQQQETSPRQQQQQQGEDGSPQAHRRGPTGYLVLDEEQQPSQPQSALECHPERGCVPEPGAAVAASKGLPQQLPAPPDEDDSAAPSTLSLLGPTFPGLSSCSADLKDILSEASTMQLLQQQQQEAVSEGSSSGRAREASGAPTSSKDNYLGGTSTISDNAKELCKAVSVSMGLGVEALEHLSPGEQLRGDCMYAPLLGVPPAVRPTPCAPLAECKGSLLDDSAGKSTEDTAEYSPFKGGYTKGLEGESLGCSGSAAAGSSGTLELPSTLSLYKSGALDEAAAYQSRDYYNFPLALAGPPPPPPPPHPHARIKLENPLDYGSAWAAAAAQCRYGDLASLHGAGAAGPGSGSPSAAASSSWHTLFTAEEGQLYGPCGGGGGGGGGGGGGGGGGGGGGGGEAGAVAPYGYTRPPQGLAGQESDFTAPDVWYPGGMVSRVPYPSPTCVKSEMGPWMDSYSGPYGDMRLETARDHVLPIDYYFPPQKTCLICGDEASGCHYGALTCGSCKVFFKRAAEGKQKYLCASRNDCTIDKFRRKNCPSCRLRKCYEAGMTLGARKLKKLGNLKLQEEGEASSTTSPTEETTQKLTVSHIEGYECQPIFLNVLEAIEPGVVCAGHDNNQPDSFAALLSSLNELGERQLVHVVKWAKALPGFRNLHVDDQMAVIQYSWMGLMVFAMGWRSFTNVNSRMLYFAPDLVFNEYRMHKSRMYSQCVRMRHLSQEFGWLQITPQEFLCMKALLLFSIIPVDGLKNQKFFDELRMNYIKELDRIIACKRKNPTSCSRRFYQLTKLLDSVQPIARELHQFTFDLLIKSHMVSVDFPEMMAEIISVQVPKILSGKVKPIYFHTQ
Sequence of Estrogen receptor (Homo sapiens) (P03372 whole entry, looked up): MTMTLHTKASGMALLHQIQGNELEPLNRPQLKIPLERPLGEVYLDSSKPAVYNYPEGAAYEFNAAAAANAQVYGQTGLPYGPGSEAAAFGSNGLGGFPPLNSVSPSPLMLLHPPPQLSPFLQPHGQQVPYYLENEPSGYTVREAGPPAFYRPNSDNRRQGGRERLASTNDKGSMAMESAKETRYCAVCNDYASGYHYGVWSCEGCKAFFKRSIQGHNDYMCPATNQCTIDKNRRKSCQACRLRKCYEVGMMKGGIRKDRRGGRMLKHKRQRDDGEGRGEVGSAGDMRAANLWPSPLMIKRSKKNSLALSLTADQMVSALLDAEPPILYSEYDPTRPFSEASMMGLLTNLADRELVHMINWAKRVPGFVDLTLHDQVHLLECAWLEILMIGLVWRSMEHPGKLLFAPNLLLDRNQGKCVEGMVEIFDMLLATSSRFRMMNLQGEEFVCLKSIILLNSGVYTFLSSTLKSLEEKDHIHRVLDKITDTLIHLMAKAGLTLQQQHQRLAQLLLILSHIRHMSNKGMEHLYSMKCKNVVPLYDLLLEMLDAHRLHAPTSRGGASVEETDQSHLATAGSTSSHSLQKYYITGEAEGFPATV
Sequence of Estrogen receptor beta (Homo sapiens) (Q92731 whole entry, looked up): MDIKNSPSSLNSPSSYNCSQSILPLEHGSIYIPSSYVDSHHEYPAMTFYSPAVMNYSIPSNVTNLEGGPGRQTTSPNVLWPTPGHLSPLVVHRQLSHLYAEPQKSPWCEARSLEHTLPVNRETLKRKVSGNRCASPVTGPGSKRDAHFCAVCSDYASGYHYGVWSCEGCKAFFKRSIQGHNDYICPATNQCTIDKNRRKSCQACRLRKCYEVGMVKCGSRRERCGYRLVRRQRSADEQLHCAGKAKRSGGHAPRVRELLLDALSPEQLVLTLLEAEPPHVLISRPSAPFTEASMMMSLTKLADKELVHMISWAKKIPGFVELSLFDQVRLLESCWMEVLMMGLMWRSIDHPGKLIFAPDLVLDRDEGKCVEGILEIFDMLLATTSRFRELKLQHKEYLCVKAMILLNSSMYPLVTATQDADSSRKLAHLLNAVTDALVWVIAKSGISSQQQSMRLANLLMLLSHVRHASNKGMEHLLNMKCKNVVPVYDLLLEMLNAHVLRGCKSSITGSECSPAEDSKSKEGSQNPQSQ

C/C=C/C(=O)O
inactive: [1] | [2] | [3] | [4] | [5] | [6] | [7] | [8] | [9] | [10] | [11] | [12]

S=C(NC1CCCCC1)NC1CCCCC1
inactive and 30.6 µM (active): [6]
active: [13] 53.4 µM and 48.6 µM | [8] 24.3 µM
inactive: [1] | [2] | [3] | [4] | [5] | [14] | [9] | [15] | [10] | [11] | [16] | [12]

O=C(OCc1ccccc1)c1ccccc1O
active: [4] 24.2 µM and 24.3 µM
inactive: [1] | [2] | [3] | [13] | [5] | [6] | [7] | [8] | [9] | [17] | [15] | [10] | [11] | [16] | [12]

COC(=O)c1ccccc1
inactive: [1] | [2] | [3] | [4] | [5] | [14] | [6] | [7] | [8] | [9] | [15] | [10] | [11] | [12]

C[C@]12CC[C@H]3[C@@H](CCC4=CC(=O)CC[C@@]43C)[C@@H]1CC[C@@H]2C(=O)CO
inactive: [1] | [2] | [13] | [18] | [4] | [5] | [14] | [6] | [7] | [9] | [15] | [11]
15.4 µM (active) and inactive: [8]

Clc1nc(Cl)c(Cl)c(Cl)c1Cl
inactive: [1] | [2] | [3] | [4] | [5] | [6] | [7] | [9] | [17] | [10] | [11] | [12]
active: [15] 61.4 µM

O=C(c1ccccc1)c1ccc(O)cc1O
62.3 µM (active) and inactive: [11]
55.5 µM (active) and inactive: [6]
inactive: [1] | [2] | [3] | [13] | [4] | [5] | [14] | [7] | [15] | [10] | [12]
active: [16] 19.7 µM and 30.6 µM

Nc1ncn([C@@H]2O[C@H](CO)[C@@H](O)[C@H]2O)c(=O)n1
active: [19] 4.33 µM and 3.76 µM | [8] 13.7 µM | [10] 5.45 µM
inactive: [1] | [2] | [13] | [18] | [4] | [5] | [7] | [20] | [11] | [16] | [12]

O=P(O)(O)O
inactive: [1] | [2] | [3] | [18] | [4] | [5] | [14] | [6] | [7] | [8] | [9] | [15] | [10] | [11] | [12]

Cc1c(OCC(F)(F)F)ccnc1CS(=O)c1nc2ccccc2[nH]1 (stereo not drawn)
inactive: [1] | [2] | [3] | [18] | [4] | [5] | [6] | [7] | [8] | [9] | [15] | [10] | [11] | [12]

CCCC(=O)O
inactive: [1] | [2] | [3] | [18] | [4] | [5] | [6] | [7] | [8] | [10] | [11] | [12]

CC(C)Oc1ccc2c(=O)c(-c3ccccc3)coc2c1
inactive: [1] | [2] | [3] | [18] | [5] | [14] | [6] | [11] | [12]
active: [4] 2.37 µM

CCCCOCCOCCO
inactive: [1] | [2] | [3] | [13] | [4] | [5] | [6] | [7] | [9] | [17] | [10] | [11] | [12]

Brc1cc(Oc2cc(Br)c(Br)c(Br)c2Br)c(Br)c(Br)c1Br
inactive: [1] | [2] | [3] | [4] | [5] | [14] | [6] | [7] | [8] | [15] | [11] | [12]
6.89 µM (active) and inactive: [10]

CC(C)CC(C)(O)C#CC(C)(O)CC(C)C (stereo not drawn)
inactive: [1] | [2] | [3] | [4] | [5] | [7] | [9] | [10] | [11] | [12]
30 µM (active) and inactive: [6]
13.4 µM (active) and inactive: [14]

COc1c(Cl)c(Cl)c(Cl)c(Cl)c1Cl
inactive: [1] | [2] | [3] | [4] | [5] | [14] | [6] | [7] | [9] | [10] | [11] | [12]

OC1CCCCCCCCCCC1
inactive: [2] | [3] | [13] | [4] | [5] | [6] | [7] | [8] | [10] | [11] | [16] | [12]
active: [1] 43.6 µM

OC[C@H]1O[C@@H]2O[C@H]3[C@H](O)[C@@H](O)[C@@H](O[C@H]4[C@H](O)[C@@H](O)[C@@H](O[C@H]5[C@H](O)[C@@H](O)[C@@H](O[C@H]6[C@H](O)[C@@H](O)[C@@H](O[C@H]7[C@H](O)[C@@H](O)[C@@H](O[C@H]8[C@H](O)[C@@H](O)[C@@H](O[C@H]1[C@H](O)[C@H]2O)O[C@@H]8CO)O[C@@H]7CO)O[C@@H]6CO)O[C@@H]5CO)O[C@@H]4CO)O[C@@H]3CO
inactive: [1] | [2] | [3] | [18] | [4] | [5] | [14] | [6] | [7] | [8] | [11] | [12]
61.3 µM (active) and inactive: [10]

From PubChem BioAssay (Tox21)
